# The supplement of paper PMC11732987, “Enantioselective OTUD7B fragment discovery through chemoproteomics screening and high-throughput optimisation” (Communications Chemistry, 2025)
# Values without a mark were called inactive.
# Experiments:
# Test in all cases: log2 ratio of Biotin-Ahx-Ub-VS probe labelling (fragment/DMSO); higher = less target engagement (more negative = stronger competition), active = hit call of the paper (q ≤ 0.05, log2 ratio ≤ -1)
# Details in all cases: compound concentration: 200 uM; treatment time: 3 h
# USP19 = molecular target: T1, USP19 (UniProt O94966)
# T1 sequence (whole entry): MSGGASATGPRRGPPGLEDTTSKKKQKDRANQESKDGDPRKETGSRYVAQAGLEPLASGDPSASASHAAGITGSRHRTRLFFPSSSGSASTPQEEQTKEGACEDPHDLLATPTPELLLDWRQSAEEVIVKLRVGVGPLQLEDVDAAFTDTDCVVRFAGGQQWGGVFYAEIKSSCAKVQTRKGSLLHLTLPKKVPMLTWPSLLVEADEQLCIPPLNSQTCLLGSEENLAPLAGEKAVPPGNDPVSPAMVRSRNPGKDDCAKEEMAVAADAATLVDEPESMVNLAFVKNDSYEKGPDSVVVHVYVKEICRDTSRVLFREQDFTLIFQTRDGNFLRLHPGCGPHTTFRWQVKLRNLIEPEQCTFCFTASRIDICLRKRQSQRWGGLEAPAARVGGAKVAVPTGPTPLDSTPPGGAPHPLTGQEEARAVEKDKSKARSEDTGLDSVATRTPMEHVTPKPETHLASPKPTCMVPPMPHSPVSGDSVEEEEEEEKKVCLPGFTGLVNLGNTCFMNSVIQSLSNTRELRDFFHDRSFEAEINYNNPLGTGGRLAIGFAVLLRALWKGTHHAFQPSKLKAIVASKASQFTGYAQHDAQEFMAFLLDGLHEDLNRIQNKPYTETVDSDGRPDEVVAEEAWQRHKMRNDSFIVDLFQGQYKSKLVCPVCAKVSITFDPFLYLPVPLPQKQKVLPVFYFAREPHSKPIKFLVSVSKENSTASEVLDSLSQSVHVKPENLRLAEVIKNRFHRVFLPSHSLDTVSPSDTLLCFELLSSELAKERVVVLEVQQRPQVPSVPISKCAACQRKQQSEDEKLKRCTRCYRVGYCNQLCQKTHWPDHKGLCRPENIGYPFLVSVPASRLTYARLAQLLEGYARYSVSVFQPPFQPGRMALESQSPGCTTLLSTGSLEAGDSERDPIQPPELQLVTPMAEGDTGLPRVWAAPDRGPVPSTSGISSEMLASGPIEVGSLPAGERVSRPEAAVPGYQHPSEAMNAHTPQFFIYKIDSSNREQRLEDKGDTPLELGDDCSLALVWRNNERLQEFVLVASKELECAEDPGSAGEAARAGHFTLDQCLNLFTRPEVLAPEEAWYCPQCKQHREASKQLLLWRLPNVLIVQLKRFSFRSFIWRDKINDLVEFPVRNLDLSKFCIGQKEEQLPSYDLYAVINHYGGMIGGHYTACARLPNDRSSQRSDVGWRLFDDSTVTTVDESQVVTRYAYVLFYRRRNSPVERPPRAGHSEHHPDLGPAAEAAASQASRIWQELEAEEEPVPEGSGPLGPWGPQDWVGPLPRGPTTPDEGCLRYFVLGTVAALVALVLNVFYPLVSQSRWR
# Procedure, shortened: (§1)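 Labelled DUBs were enriched with NeutrAvidin, digested with LysC and trypsin, and run by diaPASEF LC-MS/MS. The labelling used Biotin-Ahx-Ub-VS at 0.5 µM final for 1 h on HEK293T lysate (495 µg per sample) previously treated in triplicate with fragment at 200 µM or vehicle for 3 h. Values are average log2 fragment/vehicle ratios by unpaired t-test on global-median-normalised Spectronaut quantities of proteins with ≥2 unique peptides.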
# USP22 = molecular target: T2, USP22 (UniProt Q9UPT9)
# T2 sequence (whole entry): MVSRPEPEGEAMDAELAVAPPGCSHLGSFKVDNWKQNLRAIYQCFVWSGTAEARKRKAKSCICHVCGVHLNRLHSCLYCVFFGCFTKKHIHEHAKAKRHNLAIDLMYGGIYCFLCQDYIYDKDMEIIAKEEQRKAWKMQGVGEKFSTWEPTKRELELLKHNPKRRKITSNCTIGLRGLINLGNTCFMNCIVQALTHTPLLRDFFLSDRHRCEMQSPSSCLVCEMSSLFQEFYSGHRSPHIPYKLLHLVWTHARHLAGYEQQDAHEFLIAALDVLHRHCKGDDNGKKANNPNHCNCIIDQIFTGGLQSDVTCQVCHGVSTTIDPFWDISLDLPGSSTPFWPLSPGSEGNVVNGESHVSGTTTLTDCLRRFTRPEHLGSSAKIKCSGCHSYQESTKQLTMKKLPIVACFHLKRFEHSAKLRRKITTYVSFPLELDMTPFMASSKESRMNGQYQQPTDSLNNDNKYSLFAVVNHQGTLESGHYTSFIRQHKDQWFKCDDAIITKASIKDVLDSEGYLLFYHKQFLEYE
# Procedure, shortened: as §1
# USP24 = USP24 (UniProt Q9UPU5)
# Chain of USP24 (Q9UPU5 whole entry): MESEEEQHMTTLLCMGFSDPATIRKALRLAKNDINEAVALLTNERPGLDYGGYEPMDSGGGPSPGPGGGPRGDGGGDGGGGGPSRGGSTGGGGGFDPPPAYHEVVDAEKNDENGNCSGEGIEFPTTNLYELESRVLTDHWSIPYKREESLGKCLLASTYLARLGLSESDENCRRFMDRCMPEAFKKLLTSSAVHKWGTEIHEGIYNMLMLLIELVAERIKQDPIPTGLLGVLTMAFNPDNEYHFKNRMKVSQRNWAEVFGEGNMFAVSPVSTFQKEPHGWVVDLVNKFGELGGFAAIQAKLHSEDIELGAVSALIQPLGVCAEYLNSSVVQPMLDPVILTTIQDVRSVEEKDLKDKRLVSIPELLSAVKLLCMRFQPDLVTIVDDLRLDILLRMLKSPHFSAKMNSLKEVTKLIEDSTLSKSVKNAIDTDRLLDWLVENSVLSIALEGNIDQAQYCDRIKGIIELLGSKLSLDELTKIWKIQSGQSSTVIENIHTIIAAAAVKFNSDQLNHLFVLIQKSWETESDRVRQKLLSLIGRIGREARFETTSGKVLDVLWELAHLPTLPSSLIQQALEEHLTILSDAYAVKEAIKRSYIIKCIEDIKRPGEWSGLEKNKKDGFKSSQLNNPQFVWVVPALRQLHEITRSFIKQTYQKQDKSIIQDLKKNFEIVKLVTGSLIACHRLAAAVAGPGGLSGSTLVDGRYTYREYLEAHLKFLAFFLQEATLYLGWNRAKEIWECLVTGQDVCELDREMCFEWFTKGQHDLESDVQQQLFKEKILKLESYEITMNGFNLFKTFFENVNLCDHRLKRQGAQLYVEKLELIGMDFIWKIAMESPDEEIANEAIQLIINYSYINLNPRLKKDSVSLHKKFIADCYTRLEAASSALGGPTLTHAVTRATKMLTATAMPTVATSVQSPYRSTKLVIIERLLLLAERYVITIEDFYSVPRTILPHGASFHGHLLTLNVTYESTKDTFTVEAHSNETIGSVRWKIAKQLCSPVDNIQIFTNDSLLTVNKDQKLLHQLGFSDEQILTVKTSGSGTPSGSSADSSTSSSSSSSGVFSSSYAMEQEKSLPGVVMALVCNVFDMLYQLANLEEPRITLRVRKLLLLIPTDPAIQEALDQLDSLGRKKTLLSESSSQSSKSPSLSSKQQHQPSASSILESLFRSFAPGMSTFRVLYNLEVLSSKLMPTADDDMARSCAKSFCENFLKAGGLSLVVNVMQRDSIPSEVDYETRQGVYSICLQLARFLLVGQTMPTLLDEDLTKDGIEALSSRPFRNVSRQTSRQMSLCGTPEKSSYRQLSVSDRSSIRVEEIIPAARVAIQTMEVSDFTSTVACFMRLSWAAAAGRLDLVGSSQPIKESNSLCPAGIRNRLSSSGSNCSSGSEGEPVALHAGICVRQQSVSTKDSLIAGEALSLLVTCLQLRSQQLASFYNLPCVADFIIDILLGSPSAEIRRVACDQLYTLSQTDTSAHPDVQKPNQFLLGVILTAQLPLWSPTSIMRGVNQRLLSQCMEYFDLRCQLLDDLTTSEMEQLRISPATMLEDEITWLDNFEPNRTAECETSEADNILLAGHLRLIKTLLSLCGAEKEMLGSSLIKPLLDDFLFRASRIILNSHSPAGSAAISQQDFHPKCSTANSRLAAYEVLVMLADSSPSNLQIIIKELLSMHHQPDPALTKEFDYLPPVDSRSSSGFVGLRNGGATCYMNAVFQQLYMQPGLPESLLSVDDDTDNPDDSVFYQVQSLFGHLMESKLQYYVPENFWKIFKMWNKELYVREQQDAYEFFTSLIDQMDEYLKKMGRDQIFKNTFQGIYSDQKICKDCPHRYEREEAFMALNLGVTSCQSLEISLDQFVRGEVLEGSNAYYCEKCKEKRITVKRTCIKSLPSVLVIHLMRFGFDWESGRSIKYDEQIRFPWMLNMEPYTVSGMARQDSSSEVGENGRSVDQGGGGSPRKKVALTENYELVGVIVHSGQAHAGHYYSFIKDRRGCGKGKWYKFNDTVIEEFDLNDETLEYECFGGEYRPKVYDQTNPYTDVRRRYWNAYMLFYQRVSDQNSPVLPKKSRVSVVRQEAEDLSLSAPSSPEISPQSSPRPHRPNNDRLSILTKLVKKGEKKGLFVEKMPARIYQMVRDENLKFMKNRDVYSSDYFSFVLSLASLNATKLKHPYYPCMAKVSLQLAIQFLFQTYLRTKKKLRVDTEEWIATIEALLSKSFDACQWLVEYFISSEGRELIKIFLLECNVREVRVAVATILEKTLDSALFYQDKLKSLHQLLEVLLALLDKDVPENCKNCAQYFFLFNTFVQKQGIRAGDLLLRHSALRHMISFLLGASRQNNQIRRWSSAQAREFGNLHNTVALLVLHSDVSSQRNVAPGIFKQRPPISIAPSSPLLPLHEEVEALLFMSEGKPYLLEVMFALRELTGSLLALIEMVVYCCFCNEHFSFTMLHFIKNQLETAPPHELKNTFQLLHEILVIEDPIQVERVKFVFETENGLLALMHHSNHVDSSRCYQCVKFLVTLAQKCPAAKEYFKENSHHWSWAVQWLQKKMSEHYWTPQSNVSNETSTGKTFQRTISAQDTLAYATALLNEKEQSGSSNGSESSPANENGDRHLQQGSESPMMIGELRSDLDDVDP
# Procedure, shortened: as §1
# USP25 = molecular target: T3, USP25 (UniProt Q9UHP3)
# T3 sequence (whole entry): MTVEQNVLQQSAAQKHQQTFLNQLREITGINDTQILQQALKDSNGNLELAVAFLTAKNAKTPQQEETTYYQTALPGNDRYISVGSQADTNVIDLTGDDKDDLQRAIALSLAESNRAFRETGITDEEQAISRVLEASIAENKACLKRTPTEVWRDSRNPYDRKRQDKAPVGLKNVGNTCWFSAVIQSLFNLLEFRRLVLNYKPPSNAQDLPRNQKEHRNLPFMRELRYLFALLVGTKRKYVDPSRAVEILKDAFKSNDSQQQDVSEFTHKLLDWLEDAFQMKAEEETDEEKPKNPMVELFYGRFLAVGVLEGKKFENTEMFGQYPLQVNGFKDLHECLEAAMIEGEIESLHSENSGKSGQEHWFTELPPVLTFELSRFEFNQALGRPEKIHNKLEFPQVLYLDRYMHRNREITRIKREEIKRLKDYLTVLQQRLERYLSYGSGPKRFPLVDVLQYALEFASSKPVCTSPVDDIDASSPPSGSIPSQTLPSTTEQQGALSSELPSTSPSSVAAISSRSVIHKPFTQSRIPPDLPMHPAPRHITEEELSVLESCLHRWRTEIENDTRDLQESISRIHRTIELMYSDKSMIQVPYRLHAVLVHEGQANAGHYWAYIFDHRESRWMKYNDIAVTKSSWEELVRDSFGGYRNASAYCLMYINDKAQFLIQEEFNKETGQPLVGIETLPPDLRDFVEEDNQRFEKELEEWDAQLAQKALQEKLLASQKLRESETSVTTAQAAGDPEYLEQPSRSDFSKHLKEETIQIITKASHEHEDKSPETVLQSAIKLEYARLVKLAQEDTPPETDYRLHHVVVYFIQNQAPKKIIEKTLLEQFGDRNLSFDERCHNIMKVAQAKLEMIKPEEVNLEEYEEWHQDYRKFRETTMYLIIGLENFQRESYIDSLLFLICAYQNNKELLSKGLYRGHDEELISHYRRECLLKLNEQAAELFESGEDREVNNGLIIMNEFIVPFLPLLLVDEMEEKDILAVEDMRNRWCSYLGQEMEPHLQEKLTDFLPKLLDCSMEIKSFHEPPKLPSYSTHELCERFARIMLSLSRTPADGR
# Procedure, shortened: as §1
# USP28 = molecular target: T4, USP28 (UniProt Q96RU2)
# T4 sequence (whole entry): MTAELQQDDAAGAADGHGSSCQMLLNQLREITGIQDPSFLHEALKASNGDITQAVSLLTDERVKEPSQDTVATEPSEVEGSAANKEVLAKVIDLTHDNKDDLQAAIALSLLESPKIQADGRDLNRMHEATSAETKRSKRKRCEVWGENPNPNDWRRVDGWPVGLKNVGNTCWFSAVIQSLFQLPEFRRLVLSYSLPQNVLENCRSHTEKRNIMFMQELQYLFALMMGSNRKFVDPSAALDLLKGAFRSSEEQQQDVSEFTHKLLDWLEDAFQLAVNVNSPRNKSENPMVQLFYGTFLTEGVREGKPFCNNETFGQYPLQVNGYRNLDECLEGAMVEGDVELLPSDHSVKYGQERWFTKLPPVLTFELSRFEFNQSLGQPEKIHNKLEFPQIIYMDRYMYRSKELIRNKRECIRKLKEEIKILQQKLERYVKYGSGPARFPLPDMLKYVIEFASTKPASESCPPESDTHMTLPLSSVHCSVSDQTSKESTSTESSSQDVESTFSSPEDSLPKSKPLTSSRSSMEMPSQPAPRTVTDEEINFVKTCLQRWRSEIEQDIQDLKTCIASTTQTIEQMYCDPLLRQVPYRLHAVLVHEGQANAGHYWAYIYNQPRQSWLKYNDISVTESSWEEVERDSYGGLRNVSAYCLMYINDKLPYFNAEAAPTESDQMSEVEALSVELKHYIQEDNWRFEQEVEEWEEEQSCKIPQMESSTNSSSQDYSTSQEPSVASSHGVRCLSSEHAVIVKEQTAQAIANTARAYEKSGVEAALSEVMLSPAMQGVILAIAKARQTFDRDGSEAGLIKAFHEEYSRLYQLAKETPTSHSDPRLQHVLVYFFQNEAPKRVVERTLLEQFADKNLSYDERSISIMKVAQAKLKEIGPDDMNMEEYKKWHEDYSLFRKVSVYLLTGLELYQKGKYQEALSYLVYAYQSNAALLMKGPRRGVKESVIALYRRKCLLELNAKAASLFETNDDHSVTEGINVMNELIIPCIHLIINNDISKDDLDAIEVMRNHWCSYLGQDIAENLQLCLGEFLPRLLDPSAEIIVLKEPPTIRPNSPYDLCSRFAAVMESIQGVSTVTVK
# Procedure, shortened: as §1
structure (smiles),measurement,setting,value
Cc1ccc(C)c(NC(=O)CCl)c1,log2 ratio of Biotin-Ahx-Ub-VS probe labelling,USP19,-0.203
same,log2 ratio of Biotin-Ahx-Ub-VS probe labelling,USP22,-0.27
same,log2 ratio of Biotin-Ahx-Ub-VS probe labelling,USP24,-0.729
same,log2 ratio of Biotin-Ahx-Ub-VS probe labelling,USP25,-1.41 (active)
same,log2 ratio of Biotin-Ahx-Ub-VS probe labelling,USP28,-1.56 (active)
